Some test systems named below: NCI-H23 lung; NCI-H226 lung; NCI-H322M lung; HOP-62 NSCLC; NCI-H460 lung; NCI-H522 lung; A549/ATCC NSCLC; 786-0 renal; COLO 205 colon; DU-145 prostate; K-562 leukemia; MALME-3M melanoma; MDA-MB-231 breast; RXF 393 renal; SF-268 CNS; SF-295 CNS; SF-539 CNS; M14 melanoma; HCT-15 colon; UACC-257 melanoma.
Holding throughout (test): NCI-60 one-dose screen, 48 h (100 = growth as untreated, 0 = no growth, -100 = all killed)
Holding throughout (settings): 10 µM unless noted

The panel holds about 83,000 compounds, 20% with a hit somewhere; the sample as a whole holds those more often.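 In brief: 96-well plates, 48 h treatment, single concentration, percent growth endpoint.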 A number with no mark means an inactive call. Active and inactive are the calls of the source. Rule for the calls: active = growth percent below 10; inactive = the rest.

For `Fc1ccc(-c2nnc(/C=C/c3cn(-c4ccccc4)nc3-c3ccccc3)o2)cc1`, the growth with NCI-H23 lung was 88%; in the assay with NCI-H226 lung, 92.8%; with NCI-H322M lung, 95.5%; in the assay with HOP-62 NSCLC, 87.4%; in the assay on NCI-H460 lung, 78.6%; in the assay with NCI-H522 lung it was 85.3%. In addition, the growth was 75.2% in the assay on A549/ATCC NSCLC; 89.8% in the assay on 786-0 renal; 94.2% in the assay on COLO 205 colon; 110% in the assay on DU-145 prostate; 107% in the assay on K-562 leukemia; 88.9% in the assay on MALME-3M melanoma. The growth in the assay on MDA-MB-231 breast was 94.2%; in the assay on RXF 393 renal, 105%; in the assay with SF-268 CNS, 103%; with SF-295 CNS, 94.4%; in the assay on SF-539 CNS, 89.1%; with M14 melanoma, 93.1%. The growth in the assay on HCT-15 colon was 96.1%.
As for `Cc1cc(C(C)(C)c2cc(C)c(O)c(CN(C)C)c2)cc(CN(C)C)c1O`, the growth is 105% in the assay with NCI-H23 lung; 96.5% in the assay with NCI-H226 lung; 70.7% in the assay with NCI-H322M lung; 99.8% in the assay on HOP-62 NSCLC; 101% with NCI-H460 lung; 85.7% in the assay on NCI-H522 lung. Also, the growth in the assay with A549/ATCC NSCLC is 97.7%; in the assay with 786-0 renal, 73.1%; in the assay with COLO 205 colon, 89%; in the assay on DU-145 prostate it was 97.1%; in the assay on K-562 leukemia, 76.6%; in the assay with MALME-3M melanoma, 57.7%. Besides, the growth in the assay with MDA-MB-231 breast is 59.5%; in the assay on RXF 393 renal it was 61.5%; with SF-268 CNS, 101%; in the assay with SF-295 CNS, 100%; with SF-539 CNS, 80.3%; in the assay on UACC-257 melanoma, 85%. Moreover, the growth was 77.7% in the assay on M14 melanoma and 80.8% in the assay with HCT-15 colon.
`CC(C)[O-].CC(C)[O-].CN(CCN(C)Cc1cc(F)cc(F)c1[O-])Cc1cc(F)cc(F)c1[O-].[Ti+4]`: the growth with NCI-H23 lung was 6.91% (active); in the assay with NCI-H226 lung, 25.6%; in the assay with NCI-H322M lung, 0.494% (active); in the assay with HOP-62 NSCLC, -5.62% (active); in the assay with NCI-H460 lung, -27.8% (active); with NCI-H522 lung it was -32.3% (active). Also, the growth was 2.03% (active) in the assay on A549/ATCC NSCLC; 19.1% in the assay on 786-0 renal; 1.34% (active) in the assay on COLO 205 colon; 17.7% with DU-145 prostate; 8.81% (active) in the assay with K-562 leukemia; -55.4% (active) with MALME-3M melanoma. In addition, the growth with MDA-MB-231 breast was 11%; with RXF 393 renal, -79.1% (active); in the assay on SF-268 CNS it was 6.13% (active); in the assay with SF-295 CNS, -9.78% (active); in the assay on SF-539 CNS it was -0.0224% (active); in the assay with UACC-257 melanoma it was 17.1%. The growth in the assay on M14 melanoma was -41.9% (active); in the assay on HCT-15 colon, 15.5%.
`CN(C)c1ccc(/C=C(\C#N)c2nc3ccccc3c(=O)[nH]2)cc1`: the growth was 70.2% in the assay on NCI-H23 lung; 74.1% in the assay on NCI-H226 lung; 89.7% with NCI-H322M lung; 105% with HOP-62 NSCLC; 87.3% in the assay with NCI-H460 lung; 84.2% with NCI-H522 lung. Moreover, the growth in the assay on A549/ATCC NSCLC is 99.5%; with 786-0 renal, 91.9%; in the assay on COLO 205 colon, 111%; with DU-145 prostate, 93%; with K-562 leukemia, 118%; with MALME-3M melanoma, 75.8%. Also, the growth was 76% in the assay with MDA-MB-231 breast; 91.1% with RXF 393 renal; 69.4% with SF-268 CNS; 92.9% in the assay with SF-295 CNS; 93.6% in the assay with SF-539 CNS; 97.3% with M14 melanoma. Also, the growth with HCT-15 colon is 97.2%.
For `CC(=O)c1cc(C(=O)c2ccc3c(c2)Sc2ccccc2N3)c2c(C)cc(C)cn12`, the growth was 26.7% in the assay on NCI-H23 lung; 30% with NCI-H226 lung; 44.9% with NCI-H322M lung; 20.8% in the assay with HOP-62 NSCLC; 0.69% (active) with NCI-H460 lung; -31.2% (active) in the assay with NCI-H522 lung. Moreover, the growth with A549/ATCC NSCLC is 3.95% (active); in the assay on 786-0 renal, 4% (active); with COLO 205 colon, -37.4% (active); with DU-145 prostate, 2.22% (active); with K-562 leukemia, 4.47% (active); with MALME-3M melanoma, 69.6%. Moreover, the growth in the assay with MDA-MB-231 breast is -13.5% (active); with RXF 393 renal, 34.3%; with SF-268 CNS, 11.9%; in the assay on SF-295 CNS, -1.02% (active); in the assay on SF-539 CNS it was -2.53% (active); with UACC-257 melanoma, 26.9%. The growth was 9.62% (active) in the assay on M14 melanoma and 15% in the assay with HCT-15 colon.
In the case of `CC[C@@H]1OC(=O)[C@H](C)[C@@H](O[C@H]2C[C@@](C)(OC)[C@@H](O)[C@H](C)O2)[C@H](C)[C@@H](O[C@@H]2O[C@H](C)C[C@H](N(C)C)[C@H]2O)[C@](C)(O)C[C@@H](C)[C@@H]2N[C@@H](COCCOC)O[C@H]([C@H]2C)[C@]1(C)O`, the growth was 94% in the assay on NCI-H23 lung; 110% with NCI-H226 lung; 96% with NCI-H322M lung; 107% in the assay on HOP-62 NSCLC; 117% with NCI-H460 lung; 98.6% with NCI-H522 lung. The growth was 100% with A549/ATCC NSCLC; 95.8% with 786-0 renal; 98.7% in the assay on COLO 205 colon; 100% with DU-145 prostate; 103% with K-562 leukemia; 99.5% in the assay with MALME-3M melanoma. Besides, the growth is 94.6% in the assay on MDA-MB-231 breast; 116% in the assay on RXF 393 renal; 112% in the assay with SF-268 CNS; 110% with SF-295 CNS; 106% with SF-539 CNS; 106% with UACC-257 melanoma. Besides, the growth is 99.7% in the assay on M14 melanoma and 109% in the assay on HCT-15 colon.
Turning to `CCCCN(CCCC)CCCOC(=O)c1ccc(N)cc1`, the growth in the assay with NCI-H23 lung was 96.1%; in the assay with NCI-H226 lung, 76.8%; in the assay with NCI-H322M lung, 98.2%; in the assay on HOP-62 NSCLC, 88.7%; in the assay with NCI-H460 lung, 78.4%; in the assay on NCI-H522 lung it was 67%. In addition, the growth in the assay with A549/ATCC NSCLC is 70.9%; in the assay with 786-0 renal it was 95.4%; in the assay on COLO 205 colon, 57.3%; in the assay with DU-145 prostate, 88.2%; with K-562 leukemia it was 96.5%; in the assay with MALME-3M melanoma it was 93%. The growth with MDA-MB-231 breast was 86.8%; in the assay with RXF 393 renal, 92.1%; with SF-268 CNS, 96.3%; in the assay with SF-295 CNS it was 84.5%; in the assay on SF-539 CNS, 94.4%; in the assay with UACC-257 melanoma, 88%. For the same compound, the growth with M14 melanoma was 93.7%; in the assay with HCT-15 colon, 101%.
Regarding `COc1ccc(Cn2cc3c(c2-c2ccccc2)CCc2cncnc2-3)cc1`, the growth with NCI-H23 lung was 69.9%; in the assay with NCI-H226 lung, 72.1%; in the assay with NCI-H322M lung it was 110%; in the assay on HOP-62 NSCLC it was 61.1%; with NCI-H460 lung, 27%; in the assay on NCI-H522 lung, 26.1%. For the same compound, the growth is 46.6% with A549/ATCC NSCLC; 57.3% with 786-0 renal; 45.5% with COLO 205 colon; 72.9% with DU-145 prostate; 22.1% in the assay on K-562 leukemia; 26.9% with MALME-3M melanoma. Besides, the growth is 50% with MDA-MB-231 breast; 55.3% in the assay with RXF 393 renal; 63.1% with SF-268 CNS; 24.3% with SF-295 CNS; 59.7% in the assay on SF-539 CNS; 74.9% in the assay with UACC-257 melanoma. In addition, the values for the growth in the assay on M14 melanoma and in the assay with HCT-15 colon were 24.5% and 45.3%, respectively.

The values are drawn from PubChem BioAssay (NCI).
